This passage reports composite z-score and z-score results from PubChem BioAssay.

Molecules are shown by their SMILES. Active and inactive are the calls of the source.

Experiment [1] is described as follows: binders of probe aFSTL3 on microarray, primary screen, stem cell growth factor project, biochemical, small-molecule microarray, fluorescence 635/667 (AID 1064).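 Also: measures binding of the biotinylated anti-FSTL3 antibody to printed compounds.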 Conditions: higher = more signal.
A short description of experiment [2]: binders from COS7 lysate, DM2A8 probe, primary screen, torsin A project, cell lysate, small-molecule microarray, fluorescence 635/667 (AID 1065). Conditions: higher = more signal, COS7 lysate expressing mutant human TOR1A.
A short description of experiment [3]: binders of probe aFGF2 on microarray, primary screen, stem cell growth factor project, biochemical, small-molecule microarray, fluorescence 635/667 (AID 1067).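 Also: measures binding of biotinylated aFGF2 protein to printed compounds on slides; z-score merges feature fluorescence and signal-to-noise across triplicate slides.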 Conditions: higher = more signal.
A short description of experiment [4]: binders of probe aFGF10 on microarray, primary screen, stem cell growth factor project, biochemical, small-molecule microarray, fluorescence 635/667 (AID 1071).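 Also: score merges 667 nm spot intensity and signal to noise from triplicate slides.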 The settings on record: higher = more signal.
Experiment [5] addresses Neurogenic locus notch homolog protein 2 (Homo sapiens) (UniProt Q04721). As to the kind of experiment: Notch2 binders on small-molecule microarrays, primary screen, biochemical, small-molecule microarray, 635 nm fluorescence, stem cell growth factors (AID 1073). The settings on record: Notch2 binding, higher = more signal.
Experiment [6] deals with Pro-neuregulin-1, membrane-bound isoform (Homo sapiens) (UniProt Q02297). Briefly: NRG1 binders on small-molecule microarrays, primary screen, psychiatric disease protein project, biochemical, small-molecule microarray, fluorescence 635/667 (AID 1075).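 Also: score combines 667 nm spot fluorescence with signal to noise.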 The settings on record: NRG1 binding, 635 nm fluorescence, higher = more signal.
Pro-neuregulin-1, membrane-bound isoform (Homo sapiens), sequence (Q02297 whole entry, looked up, the tested form may be a part, canonical isoform): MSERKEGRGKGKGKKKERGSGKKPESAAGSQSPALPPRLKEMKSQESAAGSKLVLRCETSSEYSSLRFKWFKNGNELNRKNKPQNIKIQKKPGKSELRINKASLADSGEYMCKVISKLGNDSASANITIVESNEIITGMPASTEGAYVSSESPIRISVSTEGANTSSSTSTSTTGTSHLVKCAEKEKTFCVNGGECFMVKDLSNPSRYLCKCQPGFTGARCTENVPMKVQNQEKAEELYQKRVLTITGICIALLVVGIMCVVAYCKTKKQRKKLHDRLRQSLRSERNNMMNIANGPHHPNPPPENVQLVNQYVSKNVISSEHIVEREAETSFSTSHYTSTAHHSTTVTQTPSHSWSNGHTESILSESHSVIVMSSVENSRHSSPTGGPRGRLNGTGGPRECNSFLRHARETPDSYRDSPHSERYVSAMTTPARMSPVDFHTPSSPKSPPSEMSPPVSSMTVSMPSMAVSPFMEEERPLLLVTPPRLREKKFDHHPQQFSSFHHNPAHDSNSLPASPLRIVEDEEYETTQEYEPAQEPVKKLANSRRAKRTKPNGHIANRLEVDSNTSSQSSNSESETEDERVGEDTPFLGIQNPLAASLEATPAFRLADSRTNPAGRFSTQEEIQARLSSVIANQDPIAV
Experiment [7] relates to Neuregulin-1 EGF-like domain. Briefly: binders of neuregulin-1 EGF-like domain, primary screen, biochemical, small-molecule microarray, 635 nm fluorescence (AID 1081).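 Also: binding of the protein to compounds printed on small-molecule microarray slides.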 The settings on record: small-molecule microarray binding, higher = more signal.
Experiment [8] can be described thus: FRG1 promoter luciferase signal modulators, primary screen, FRG1 inhibition for FSHD, cell-based, C2C12 myotubes, firefly/Renilla luciferase, luminescence (AID 1084). The settings on record: higher = more signal, called active from +8 up or from −8 down.
A short description of experiment [9]: binders of probe aFST on microarray, primary screen, stem cell growth factor project, biochemical, small-molecule microarray, fluorescence 635/667 (AID 1086).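 Also: score merges 667 nm fluorescence with signal-to-noise of each printed compound spot.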 The settings on record: higher = more signal.
A short description of experiment [10]: binders of probe aHhip on microarray, primary screen, stem cell growth factor project, biochemical, small-molecule microarray, fluorescence 635/667 (AID 1087).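 Also: score merges spot fluorescence at 667nm with spot signal to noise ratio.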 The settings on record: higher = more signal.

Neurogenic locus notch homolog protein 2 (Homo sapiens), sequence (Q04721 whole entry, looked up, canonical isoform): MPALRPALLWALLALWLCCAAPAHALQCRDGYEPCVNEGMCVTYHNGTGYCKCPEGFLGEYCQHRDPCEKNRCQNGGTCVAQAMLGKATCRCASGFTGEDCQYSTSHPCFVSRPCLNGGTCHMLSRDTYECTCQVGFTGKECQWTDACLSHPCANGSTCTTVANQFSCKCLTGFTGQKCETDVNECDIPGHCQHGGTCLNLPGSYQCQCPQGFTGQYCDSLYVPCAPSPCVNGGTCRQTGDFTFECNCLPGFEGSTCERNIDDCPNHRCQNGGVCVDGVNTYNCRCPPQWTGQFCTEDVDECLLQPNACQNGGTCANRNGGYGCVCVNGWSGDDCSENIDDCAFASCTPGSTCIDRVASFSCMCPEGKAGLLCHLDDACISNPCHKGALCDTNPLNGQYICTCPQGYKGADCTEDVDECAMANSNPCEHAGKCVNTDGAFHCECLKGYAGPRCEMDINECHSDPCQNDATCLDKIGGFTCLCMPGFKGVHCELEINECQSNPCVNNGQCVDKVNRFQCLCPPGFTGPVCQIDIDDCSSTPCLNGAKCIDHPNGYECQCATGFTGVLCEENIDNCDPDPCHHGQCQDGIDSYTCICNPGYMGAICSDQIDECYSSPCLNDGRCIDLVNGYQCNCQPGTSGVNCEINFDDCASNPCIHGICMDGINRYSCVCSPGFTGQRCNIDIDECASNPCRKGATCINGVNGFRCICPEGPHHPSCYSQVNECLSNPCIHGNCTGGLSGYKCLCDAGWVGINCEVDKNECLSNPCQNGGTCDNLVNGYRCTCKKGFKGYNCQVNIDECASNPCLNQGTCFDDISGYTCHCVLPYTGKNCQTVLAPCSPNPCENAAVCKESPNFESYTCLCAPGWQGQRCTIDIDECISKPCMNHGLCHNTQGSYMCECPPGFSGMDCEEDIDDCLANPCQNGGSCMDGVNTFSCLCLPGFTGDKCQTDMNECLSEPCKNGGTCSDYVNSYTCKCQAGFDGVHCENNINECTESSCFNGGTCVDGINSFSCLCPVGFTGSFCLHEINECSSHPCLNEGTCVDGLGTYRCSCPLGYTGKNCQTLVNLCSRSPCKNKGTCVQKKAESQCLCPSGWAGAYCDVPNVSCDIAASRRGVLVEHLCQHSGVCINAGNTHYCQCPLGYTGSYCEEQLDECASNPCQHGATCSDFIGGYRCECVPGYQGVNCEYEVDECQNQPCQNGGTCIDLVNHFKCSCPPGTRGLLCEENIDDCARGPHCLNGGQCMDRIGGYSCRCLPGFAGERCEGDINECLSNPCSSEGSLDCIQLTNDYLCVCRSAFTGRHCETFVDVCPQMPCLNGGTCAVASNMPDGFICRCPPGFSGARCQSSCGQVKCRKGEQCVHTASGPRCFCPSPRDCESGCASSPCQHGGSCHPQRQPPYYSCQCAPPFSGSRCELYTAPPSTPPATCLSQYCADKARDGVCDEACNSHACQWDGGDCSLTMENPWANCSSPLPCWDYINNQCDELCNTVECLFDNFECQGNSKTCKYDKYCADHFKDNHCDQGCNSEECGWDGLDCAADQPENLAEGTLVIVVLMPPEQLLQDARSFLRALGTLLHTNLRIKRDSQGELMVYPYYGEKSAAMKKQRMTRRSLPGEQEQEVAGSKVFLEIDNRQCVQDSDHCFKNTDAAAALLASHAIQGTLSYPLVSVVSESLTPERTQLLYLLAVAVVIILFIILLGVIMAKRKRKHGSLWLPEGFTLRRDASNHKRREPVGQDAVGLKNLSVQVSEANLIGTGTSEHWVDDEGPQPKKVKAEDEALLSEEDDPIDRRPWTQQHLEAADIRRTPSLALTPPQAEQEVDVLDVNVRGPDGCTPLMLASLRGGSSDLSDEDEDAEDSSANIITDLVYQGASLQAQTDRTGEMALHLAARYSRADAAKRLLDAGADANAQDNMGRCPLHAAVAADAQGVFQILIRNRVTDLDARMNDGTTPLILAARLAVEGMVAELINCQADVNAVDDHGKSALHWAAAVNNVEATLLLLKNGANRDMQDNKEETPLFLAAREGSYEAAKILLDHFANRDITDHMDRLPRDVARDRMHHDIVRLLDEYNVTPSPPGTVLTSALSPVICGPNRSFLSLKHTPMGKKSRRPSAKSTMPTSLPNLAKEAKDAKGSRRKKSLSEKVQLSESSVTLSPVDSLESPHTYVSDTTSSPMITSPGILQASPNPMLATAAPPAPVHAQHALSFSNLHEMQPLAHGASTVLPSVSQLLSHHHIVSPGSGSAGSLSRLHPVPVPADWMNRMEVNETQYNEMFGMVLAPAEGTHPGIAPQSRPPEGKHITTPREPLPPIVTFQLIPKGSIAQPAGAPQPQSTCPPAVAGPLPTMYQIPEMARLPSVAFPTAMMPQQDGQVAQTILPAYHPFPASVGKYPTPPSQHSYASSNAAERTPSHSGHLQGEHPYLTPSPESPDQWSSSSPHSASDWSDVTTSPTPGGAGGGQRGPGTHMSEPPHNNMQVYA

Take `[N-]=[N+]=Nc1ccccc1C[C@]1(C(=O)O)N=C(c2ccc(OCCCO)cc2)O[C@H]1c1ccccc1N=[N+]=[N-]`: the composite z-score in experiment [1] amounted to 0.951; in [2], 0.618; in [3] it was 0.0857; in [4], 0.619; in [5], 1.23; in experiment [6], 1. Moreover, the figures for the composite z-score in experiment [7], in experiment [9] and in experiment [10] were 1.04, 0.992 and 0.543, respectively. Further, in [8], the z-score is -1.57 (inactive).

With `[N-]=[N+]=Nc1ccccc1C[C@]1(C(=O)O)N=C(c2ccc(OCCCO)cc2)O[C@H]1c1ccccc1`, the composite z-score in experiment [1] was 0.0867; in [2] it was 0.444; in experiment [3], -0.0785; in experiment [4], 0.743; in experiment [5] it was 0.448; in [6], 1.94. The composite z-score was 1.21 in experiment [7], 0.834 in experiment [9] and -0.199 in experiment [10]. Also, the z-score in [8] is -1.4 (inactive).

Regarding `COc1ccc([Si](C)(C)[C@@H]2[C@@H](CCn3cc([C@H](O)c4ccccc4)nn3)O[C@]3(C(=O)N(c4ccccc4)c4ccccc43)[C@H]2C)cc1`, the composite z-score was -0.162 in [1]; 0.297 in experiment [2]; -0.0824 in [3]; 0.211 in [4]; 0.0701 in [5]; 0.336 in [6]. Moreover, the figures for the composite z-score in experiment [7], in experiment [9] and in [10] were 0.75, -0.0029 and -0.122, respectively. Further, the z-score in experiment [8] is -0.587 (inactive).

In the case of `CCOC(=O)C[C@H]1[C@H](OC(=O)c2ccc(-c3ccccc3)cc2)[C@@H](NC(=O)CC(C)C)c2cc(OCCCO)ccc2N1C(=O)c1ccccc1`, the composite z-score in [1] is -0.308; in experiment [2], -0.288; in experiment [3], -0.0236; in experiment [4] it was 0.311; in [5], 0.623; in [6], -0.037. Moreover, the figures for the composite z-score in [7], in experiment [9] and in [10] were 0.648, 0.547 and -0.217, respectively. Also, in experiment [8], the z-score is -0.165 (inactive).

In the case of `COc1cc(NN2C(C(O)C3CCCCC3)C=CC3C(=O)N(C)C(=O)C32)cc(OC)c1OC` (stereo not given), the composite z-score in experiment [1] is 0.322; in [2], 0.054; in experiment [3], 0.162; in experiment [4], 0.306; in experiment [5], 1.59; in experiment [6] it was 1.65. For the same compound, the composite z-score in experiment [7] is 1.21; in experiment [9], 0.479; in experiment [10], 0.0877. For the same compound, the z-score in experiment [8] is 0.391 (inactive).

As to `O=C(O)[C@H]1C[C@H]2C(=O)N[C@@H](Cc3ccccc3)C(=O)N2[C@H]1c1cccc(OCCO)c1`, the composite z-score in [1] is 0.07; in experiment [2], 0.96; in [3], -0.0246; in [4], 0.495; in [5], -0.116; in experiment [6], 0.154. The values for the composite z-score in experiment [7], in [9] and in experiment [10] were 1.44, 0.309 and 0.188, respectively. Moreover, the z-score in experiment [8] was 5.68 (inactive).

Consider `CC=CC(O)C1C=CC2C(=O)NC(=O)C2N1Nc1ccccn1` (stereo not given), for which the composite z-score was -0.293 in [1]; 0.205 in [2]; -0.151 in experiment [3]; 0.204 in experiment [4]; 1.03 in experiment [5]; 0.934 in experiment [6]. In addition, the composite z-score was 1.24 in experiment [7], 0.128 in [9] and -0.0618 in [10]. The z-score in [8] is 0.571 (inactive).

As for `COCCOC(=O)N1C(=O)[C@@]2(c3cc(C#CCNC(N)=O)ccc31)[C@H](c1ccc(OCCO)cc1)N1[C@H](c3ccccc3)[C@H](c3ccccc3)OC(=O)[C@H]1[C@@H]2C(N)=O`, the composite z-score turned out to be 0.423 in [1]; 0.278 in [2]; 0.0541 in [3]; 0.913 in [4]; 1.49 in experiment [5]; 0.897 in experiment [6]. The composite z-score worked out at 0.809 in [7], 0.715 in [9] and 0.351 in experiment [10]. Besides, the z-score in experiment [8] was 0.47 (inactive).

On to `CC(C)C(=C=CC[C@H](O)c1cccc(OCCO)c1)CCO`, for which the composite z-score in [1] was -0.068; in [2], 1.33; in experiment [3] it was -0.0937; in experiment [4], -0.194; in experiment [5], -0.379; in [6], -0.356. Moreover, the values for the composite z-score in experiment [7], in [9] and in [10] were -0.403, -0.045 and -0.287, respectively. In addition, the z-score in experiment [8] was 0.163 (inactive).

With `COc1ccc([Si](C)(C)[C@@H]2[C@@H](CC(=O)N3Cc4ccccc4C[C@H]3CO)O[C@]3(C(=O)N(Cc4ccc(N5CCC5=O)cc4)c4ccccc43)[C@H]2C)cc1`, the composite z-score in experiment [1] is -0.406; in experiment [2], 0.351; in experiment [3], -0.12; in experiment [4], 0.163; in experiment [5], 0.291; in experiment [6], 0.636. The composite z-score is 0.866 in experiment [7], 0.246 in [9] and -0.23 in experiment [10]. For the same compound, the z-score in [8] was -1.63 (inactive).

In the case of `CN(C)C(=O)[C@]1(CCS(=O)(=O)c2ccccc2)N=C(c2ccc(OCCCO)cc2)O[C@@H]1c1ccccc1`, the composite z-score in experiment [1] was found to be 0.227; in experiment [2], 0.398; in experiment [3] it was 0.0759; in [4], 0.88; in experiment [5] it was 1.58; in [6], 1.76. Further, the composite z-score is 1.35 in experiment [7], 0.968 in experiment [9] and -0.236 in [10]. Also, the z-score in experiment [8] is -1.74 (inactive).

Consider `COCCOC(=O)N1C(=O)[C@@]2(c3cc(C#CCNC(N)=O)ccc31)[C@H](c1ccc(O)cc1)N1[C@H](c3ccccc3)[C@H](c3ccccc3)OC(=O)[C@H]1[C@@H]2C(N)=O`, for which the composite z-score in experiment [1] was 0.161; in experiment [2], -0.412; in [3], -0.161; in [4] it was -0.484; in experiment [5], -2.04; in experiment [6] it was -0.702. Also, the composite z-score in experiment [7] was -0.0682; in experiment [9] it was -0.567; in experiment [10], -0.39. Besides, in experiment [8], the z-score was 0.0283 (inactive).

In the case of `COc1cc(NN2C(C(O)c3ccc(I)cc3)C=CC3C(=O)N(c4ccccc4)C(=O)C32)cc(OC)c1OC` (stereo not given), the composite z-score in experiment [1] stood at 0.32; in experiment [2], 0.808; in experiment [3] it was 0.145; in [4], 0.868; in experiment [5], 1.55; in experiment [6], 2.04. Further, the composite z-score was determined as 1.35 in experiment [7], 1.22 in experiment [9] and 0.415 in experiment [10]. Also, in experiment [8], the z-score was -2.51 (inactive).

Turning to `NC(=O)NCC#Cc1ccc2c(c1)[C@]1(C(=O)N2)[C@H](C(=O)N2CCN(c3ncccn3)CC2)[C@H]2C(=O)O[C@H](c3ccccc3)[C@H](c3ccccc3)N2[C@@H]1c1ccc(OCCO)cc1`, the composite z-score in experiment [1] was 0.0085; in experiment [2], 0.0039; in experiment [3] it was -0.0222; in experiment [4] it was 0.375; in experiment [5] it was 0.884; in [6], 0.133. The composite z-score came to 0.148 in [7], 0.548 in experiment [9] and 0.0659 in experiment [10]. Besides, the z-score in experiment [8] is 1.62 (inactive).

Consider `C=CC[C@H](OC(=O)Nc1ccc(SC)cc1)c1ccc(OCCO)cc1`, for which the composite z-score is 0.339 in experiment [1]; 0.0366 in experiment [2]; -0.107 in experiment [3]; -0.85 in experiment [4]; -1.2 in experiment [5]; 0.958 in [6]. The composite z-score in experiment [7] is 1.07; in experiment [9], -0.413; in experiment [10], -0.0994. Also, the z-score in experiment [8] was 8.37 (active).

`O=C1[C@@]23C=C(Br)[C@H](C[C@@H]2COC3)[C@@]12CO2`: the composite z-score in experiment [1] is -0.325; in experiment [2], 0.422; in experiment [3], -0.112; in experiment [4], 0.38; in experiment [5], 0.32; in [6], 0.0504. Besides, the composite z-score in [7] is 0.0447; in experiment [9] it was 0.159; in experiment [10], -0.268. In addition, in experiment [8], the z-score is -0.214 (inactive).
